The text below walks through data of PubChem BioAssay (NCI).

This is part of a sample that, as a whole, favours compounds with a hit. Of some 83,000 tested, about 20% had one in any assay.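 In brief: 96-well plates, 48 h treatment, single concentration, percent growth endpoint.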 Unmarked numbers belong to inactive results. Calls of active or inactive are those of the source. Rule for the calls: active = growth percent below 10; inactive = the rest.

Some test systems named below: NCI-H23 lung; NCI-H226 lung; NCI-H322M lung; HOP-62 NSCLC; NCI-H460 lung; HOP-92 NSCLC; NCI-H522 lung; A549/ATCC NSCLC; 786-0 renal; COLO 205 colon; DU-145 prostate; K-562 leukemia; MALME-3M melanoma; MDA-MB-231 breast; RXF 393 renal; SF-268 CNS; SF-295 CNS; SF-539 CNS; UACC-257 melanoma; M14 melanoma.
Common to all, as to assay: NCI-60 one-dose screen, 48 h (100 = growth as untreated, 0 = no growth, -100 = all killed)
Common to all, as to settings: 10 µM unless noted

As for `O=C1N[C@@H]2[C@@H](O)[C@@H](O)[C@H](O)C[C@H]2c2cc3c(c(O)c21)OCCO3`, the growth in the assay with NCI-H23 lung is -40.9% (active); in the assay on NCI-H226 lung, -11.3% (active); in the assay on NCI-H322M lung, -24.3% (active); in the assay with HOP-62 NSCLC, -26.5% (active); in the assay with NCI-H460 lung, 1.26% (active); with HOP-92 NSCLC it was -20.1% (active). For the same molecule, the growth is -36.1% (active) in the assay with NCI-H522 lung; -14.3% (active) in the assay with A549/ATCC NSCLC; -1.5% (active) in the assay on 786-0 renal; -49% (active) with COLO 205 colon; -2.39% (active) with DU-145 prostate; 1.56% (active) in the assay on K-562 leukemia. In addition, the growth is -23.8% (active) in the assay with MALME-3M melanoma; -24.1% (active) in the assay on MDA-MB-231 breast; -24.2% (active) in the assay on RXF 393 renal; -0.713% (active) in the assay with SF-268 CNS; -14.9% (active) with SF-295 CNS; -24.1% (active) in the assay with SF-539 CNS. The growth in the assay on UACC-257 melanoma is -22.2% (active); in the assay with M14 melanoma, -45.7% (active).
Consider `COc1cc2cc(NCc3ccc(OC(F)F)cc3)nc(C)c2cc1OC`, for which the growth was 45.1% with NCI-H23 lung; 75.5% in the assay on NCI-H226 lung; 53.4% in the assay on NCI-H322M lung; 58.7% in the assay with HOP-62 NSCLC; 57.2% in the assay with NCI-H460 lung; 63% in the assay on HOP-92 NSCLC. For the same molecule, the growth with NCI-H522 lung is 45.3%; with A549/ATCC NSCLC, 72.1%; in the assay on 786-0 renal, 61.8%; with COLO 205 colon it was 65.7%; with DU-145 prostate, 75.8%; in the assay with K-562 leukemia, 34%. Moreover, the growth is 72.4% with MALME-3M melanoma; 62.6% with MDA-MB-231 breast; 67.1% in the assay on RXF 393 renal; 73.2% in the assay with SF-268 CNS; 35% with SF-295 CNS; 69.1% with SF-539 CNS. For the same molecule, the growth in the assay with UACC-257 melanoma was 87.5%; in the assay on M14 melanoma it was 63.9%.
For `O=C(N/N=C/c1ccc([N+](=O)[O-])cc1)c1ccc2nc(-c3ccc(Cl)cc3)[nH]c2c1`, the growth with NCI-H23 lung was 16.2%; in the assay with NCI-H226 lung, 54.8%; in the assay with NCI-H322M lung, 70.1%; in the assay with HOP-62 NSCLC, 44.8%; with NCI-H460 lung, 5.44% (active); in the assay with HOP-92 NSCLC, 59.7%. Further, the growth with NCI-H522 lung was 33%; in the assay on A549/ATCC NSCLC, 34.5%; with 786-0 renal, 49%; in the assay on COLO 205 colon, 2.28% (active); in the assay with DU-145 prostate, 42%; in the assay with K-562 leukemia it was 9.68% (active). In addition, the growth in the assay with MALME-3M melanoma was 7.79% (active); with MDA-MB-231 breast, 76.9%; in the assay with RXF 393 renal it was 31.6%; in the assay with SF-268 CNS, 48.5%; in the assay with SF-295 CNS, 21.7%; with SF-539 CNS, 41.7%. For the same molecule, the growth with UACC-257 melanoma is 25.1%; in the assay on M14 melanoma it was 25.9%.
Consider `COc1cc(/C=C\c2cc(/C=C\c3ccc(O)c(OC)c3)n(C(=O)CNc3ccc(Cl)cc3)n2)ccc1O`, for which the growth in the assay with NCI-H23 lung was 24%; with NCI-H226 lung, 51.2%; in the assay with NCI-H322M lung, 39.2%; in the assay with HOP-62 NSCLC, 23.3%; in the assay on NCI-H460 lung, 6.98% (active); in the assay with HOP-92 NSCLC, 66.9%. Also, the growth in the assay with NCI-H522 lung is 2.11% (active); in the assay with A549/ATCC NSCLC, 19.5%; with 786-0 renal it was 15.7%; in the assay on COLO 205 colon, 90.4%; with DU-145 prostate it was 27.7%; in the assay on K-562 leukemia, 6.99% (active). In addition, the growth in the assay with MALME-3M melanoma is 34.2%; in the assay on MDA-MB-231 breast, 43%; in the assay on RXF 393 renal, 3.29% (active); in the assay with SF-268 CNS, 25.5%; with SF-295 CNS, 72.8%; in the assay on SF-539 CNS, 8.34% (active). For the same molecule, the growth in the assay on UACC-257 melanoma is 70.2%; with M14 melanoma, 4.29% (active).
For `COC(=O)/C(CCC=C(C)C)=C1\[C@@H](OC(C)=O)C[C@@]2(C)[C@H]1CC(=O)[C@H]1[C@@]3(C)CCC(N4CCCC4)[C@@H](C)[C@@H]3CC[C@@]12C` (stereo not given in full), the growth in the assay on NCI-H23 lung is 91.5%; in the assay with NCI-H226 lung, 113%; with NCI-H322M lung it was 99.6%; in the assay on HOP-62 NSCLC it was 102%; in the assay on NCI-H460 lung, 101%; in the assay with HOP-92 NSCLC, 77.2%. The growth with NCI-H522 lung is 102%; in the assay with A549/ATCC NSCLC, 104%; in the assay on 786-0 renal, 93.1%; with COLO 205 colon, 106%; in the assay on DU-145 prostate, 101%; in the assay on K-562 leukemia it was 12.5%. Also, the growth with MALME-3M melanoma was 100%; in the assay with MDA-MB-231 breast, 130%; in the assay with RXF 393 renal, 98.3%; with SF-268 CNS, 97.6%; with SF-295 CNS, 98.3%; in the assay with SF-539 CNS it was 102%. For the same molecule, the growth is 110% in the assay on UACC-257 melanoma and 93.1% in the assay on M14 melanoma.
`Cc1ccc2nc(Cl)c(Cn3nnnc3SCc3ccccc3)cc2c1`: the growth in the assay on NCI-H23 lung was 91.8%; in the assay on NCI-H226 lung, 79.6%; in the assay with NCI-H322M lung, 105%; in the assay on HOP-62 NSCLC, 86%; in the assay with NCI-H460 lung, 98.4%; with HOP-92 NSCLC, 70.6%. In addition, the growth with NCI-H522 lung was 77.5%; in the assay on A549/ATCC NSCLC, 92.5%; in the assay with 786-0 renal, 95%; in the assay with COLO 205 colon, 110%; with DU-145 prostate, 101%; in the assay with K-562 leukemia, 87.9%. Also, the growth is 114% with MALME-3M melanoma; 88.2% in the assay with MDA-MB-231 breast; 99.9% in the assay with RXF 393 renal; 93.9% in the assay with SF-268 CNS; 88.1% in the assay on SF-295 CNS; 94.4% in the assay on SF-539 CNS. The growth in the assay on UACC-257 melanoma is 105%; in the assay on M14 melanoma, 89.3%.
With `O=C(CN1C(=O)NC2NC(=O)NC21)N/N=C/c1ccc(Cl)cc1Cl` (stereo not given), the growth in the assay on NCI-H23 lung is 102%; in the assay on NCI-H226 lung, 95.6%; in the assay on NCI-H322M lung it was 104%; in the assay with HOP-62 NSCLC it was 114%; in the assay on NCI-H460 lung, 105%; in the assay on HOP-92 NSCLC, 125%. In addition, the growth is 93.3% with NCI-H522 lung; 110% in the assay on A549/ATCC NSCLC; 96.6% with 786-0 renal; 125% in the assay on COLO 205 colon; 113% in the assay on DU-145 prostate; 105% with K-562 leukemia. Moreover, the growth in the assay on MALME-3M melanoma was 106%; in the assay on MDA-MB-231 breast it was 109%; in the assay with RXF 393 renal, 117%; with SF-268 CNS it was 99.6%; in the assay on SF-295 CNS, 101%; in the assay on SF-539 CNS, 93.3%. The growth in the assay with UACC-257 melanoma is 114%; with M14 melanoma it was 104%.
As to `CCN(CC)c1ccc(/C=C\c2cc(C)c3cc(C)ccc3n2)cc1`, the growth in the assay on NCI-H23 lung is 30.3%; with NCI-H226 lung it was 59.5%; in the assay on NCI-H322M lung it was 83%; with HOP-62 NSCLC it was 45.6%; with NCI-H460 lung it was 16.8%; with HOP-92 NSCLC, -10.9% (active). Moreover, the growth in the assay with NCI-H522 lung was 28.6%; in the assay with A549/ATCC NSCLC, 31.9%; with 786-0 renal it was 2.99% (active); with COLO 205 colon it was 50%; with DU-145 prostate, 61.5%; in the assay with K-562 leukemia, 13.1%. The growth in the assay with MALME-3M melanoma is 32.9%; in the assay on MDA-MB-231 breast, 54.2%; in the assay with RXF 393 renal, 16.1%; with SF-268 CNS, 40.2%; in the assay on SF-295 CNS it was 24.4%; in the assay on SF-539 CNS it was 20.1%. In addition, the growth was 24.4% in the assay on UACC-257 melanoma and 15.9% in the assay with M14 melanoma.
